Laboratory results taken from PubChem BioAssay (NCATS).
Results filed as inconclusive are left out. Activity calls are given as the source filed them. Calls come from the whole dose curve; as a rule, active = well fitted curve in the direction sought with a large enough effect; inconclusive = small, poorly fitted or top-dose-only effect, or another doubt; inactive = no such curve, though single readings can be large; an effect the other way counts as inactive or inconclusive.

Tests used:
[1] = U-118MG Cancer Cell Toxicity qHTS against the NCATS CANVASS Library (AID 1347351); note: potency is the fitted concentration of half-maximal effect; for activity change, negative = cytotoxicity: series mostly up to about 38 µM; % is set by controls: 0 for no effect and ±100 for the full control effect
Summary of the method: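 Per well, 1000 cells; exposure 72 h with compound at 11 final concentrations; readout CellTiter-Glo luminescence.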

[2] = A2780 Cisplatin Sensitive Ovarian Cancer Cell Toxicity qHTS against the NCATS CANVASS Library (AID 1347353); note: nearly all actives have a fitted effect of over 60% in size; note: potency is the fitted concentration of half-maximal effect; for activity change, negative = cytotoxicity: series mostly up to about 46 µM; % is set by controls: 0 for no effect and ±100 for the full control effect
Summary of the method: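 750 cells/well, 4 h settle; 11-pt cpd titration; 72 h, 37 °C, 5% CO2; ATPLite 10 min RT; luminescence read.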

[3] = UWB1.289-WTBRCA1 Cancer Cell Toxicity qHTS against the NCATS CANVASS Library (AID 1347354); note: potency is the fitted concentration of half-maximal effect
Summary of the method: (§1)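 1000 cells/well, 4 h pre-incubation 37 °C/5% CO2; 11-pnt titration; 72 h; CellTiter-Glo 15 min RT, luminescence.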

[4] = HEK-293 Cancer Cell Toxicity qHTS against the NCATS CANVASS Library (AID 1347355); note: series mostly up to about 46 µM; nearly all actives have a fitted effect of over 65% in size
Summary of the method: as §1

[5] = HPAF-II 24hr Apoptosis Induction qHTS against the NCATS CANVASS Library (AID 1347356); note: 0% is about no effect
Summary of the method: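 500 HPAF-II cells/well; compounds in 11-pnt qHTS; 24 h, 37 C/5% CO2; Caspase-Glo 3/7 added, 15 min RT dark; luminescence read. Doxorubicin control.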

[6] = system: NAD(P)H diaphorase (Clostridium kluyveri); test: Diaphorse counterscreen qHTS: Assay Interference Panel against the NCATS CANVASS Library (AID 1347362); note: 0% is about no effect
Summary of the method: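 Clostridium kluyveri diaphorase in PBS with 0.01% Tween-20 was preincubated 15 min at room temperature in the dark with compounds (11-point series). Resorufin fluorescence (ex 525/20, em 598/25) was read 5 min after adding resazurin/NADH.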

[7] = KB-8-5-11 Cancer Cell Toxicity qHTS against the NCATS CANVASS Library (AID 1347364); note: nearly all actives have a fitted effect of over 75% in size
Summary of the method: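 CellTiter-Glo luminescence after 72 h exposure; 500 KB-8-5-11 cells/well, DMEM/10% FBS, 37C, 5% CO2; compounds in 11-pt qHTS. Follow-up confirmation included medium with 1uM tariquidar.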

[8] = SDT Cancer Cell Toxicity qHTS against the NCATS CANVASS Library (AID 1347365); note: nearly all actives have a fitted effect of over 60% in size; note: potency is the fitted concentration of half-maximal effect
Summary of the method: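 Luminescent ATP read-out (CellTiterGlo) after 72 hr compound exposure of dog glioma SDT cells, 500 per well. Eleven-point titrations; bortezomib titration run alongside as control.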

[9] = qHTS for ATAD5 Antagonist screened against the NCATS CANVASS Library (AID 1347370); note: nearly all actives have a fitted effect of over 65% in size; note: potency is the fitted concentration of half-maximal effect
Summary of the method: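 HEK293T-ATAD5 luc reporter, 2000 cells/well; 5hr attach; cpd + 10 uM 5-FUrd; 16hr 37C, 5% CO2. Readouts: CellTiter-Fluor fluorescence (1hr), then Amplite luciferase luminescence (30min RT).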

[10] = target: Nuclear receptor subfamily 1 group I member 3 (Homo sapiens) (UniProt Q14994); test: qHTS for Constitutive Androstane Receptor (CAR) Antagonist screened against the NCATS CANVASS Library (AID 1347372);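 note: cells stimulated with 50 nM CITCO agonist so inhibition reflects antagonism; luciferase from CYP2B6 promoter reporter driven by hCAR in HepG2 cells; series mostly up to about 46 µM; % is set by controls: 0 for no effect and ±100 for the full control effect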
Sequence of Nuclear receptor subfamily 1 group I member 3 (Homo sapiens) (Q14994 whole entry, looked up): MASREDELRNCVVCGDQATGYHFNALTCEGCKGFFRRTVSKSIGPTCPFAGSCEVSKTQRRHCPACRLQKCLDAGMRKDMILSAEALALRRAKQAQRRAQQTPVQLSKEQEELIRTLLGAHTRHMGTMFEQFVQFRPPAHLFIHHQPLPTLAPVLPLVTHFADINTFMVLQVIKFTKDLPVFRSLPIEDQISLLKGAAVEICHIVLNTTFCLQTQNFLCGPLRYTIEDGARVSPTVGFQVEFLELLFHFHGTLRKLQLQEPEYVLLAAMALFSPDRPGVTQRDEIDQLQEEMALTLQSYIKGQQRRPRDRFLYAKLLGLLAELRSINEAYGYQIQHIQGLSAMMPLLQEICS
Summary of the method: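 Cells were seeded and left 4hr to attach, then received compound at 11 concentrations and 50 nM CITCO. Following 24hr incubation, fluorescence viability and luciferase luminescence were read sequentially.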

[11] = qHTS for Hypoxia signaling pathway (HIF-1) agonists against the NCATS CANVASS Library (AID 1347375); note: potency is the fitted concentration of half-maximal effect; for activation: 0% is about no effect
Summary of the method: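 Read-out: beta-lactamase FRET (CCF4-AM, ex 405, em 460 and 530 nm) after 2 h at room temperature. ME-180 cells stably carrying HRE-bla were treated 17 h at 37C with compounds in an 11-point concentration series.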

[12] = DH5-alpha competent E. coli microbial cell viability qHTS against the NCATS CANVASS Library (AID 1347377); settings: outcome: dose series up to 46.1 µM unless noted; for viability signal change, negative = cytotoxic: 0% is about no effect
Summary of the method: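 Luminescent ATP read-out (BacTiter-Glo, 20 min RT) after overnight 37C culture of DH5-alpha E. coli with compounds; daunomycin control at 0.2 nM–9.2 uM final.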

[13] = qHTS for H2AX Agonists against the NCATS CANVASS Library (AID 1347378);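 note: phospho-H2AX S139 level in CHO-K1 lysates by TR-FRET emission ratio; 0% is about no effect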
Summary of the method: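 Following overnight seeding, CHO-K1 cells are incubated with a concentration series of compound for 3 hr at 37C (final DMSO 0.76%). Cells are then lysed, detection antibodies added, and emission ratio 665/620 nm recorded after 24 hr at room temperature.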

[14] = Cytotoxicity qHTS for assessment of Hepg2 cells membrane integrity screened against the NCATS CANVASS Library (AID 1347387)
Summary of the method: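 LDH release read by fluorescence (560 nm ex/590 nm em) after CytoTox-ONE addition and 10 min RT; signal tracks lysed cells. HepG2, 2000 cells/well, plated overnight; compound 5 hr, 37C, 5% CO2, final 0.59 nM - 46 uM, 11 points.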

[15] = qHTS for Activators of p53 Stress Response Pathway screened against the NCATS CANVASS Library (AID 1347388); note: 0% is about no effect
Summary of the method: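 p53RE-bla HCT-116 cells (4000/well) were plated 5 h at 37C, exposed to compounds for 16 h at 37C over an 11-point concentration series, then loaded with CCF4 for 2 h at room temperature; 460/530 nm emission ratio read.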

[16] = qHTS assay for small molecule disruptors of mitochondrial membrane potential screened against the NCATS CANVASS Library (AID 1347389); note: nearly all actives have a fitted effect of over 60% in size; note: potency is the fitted concentration of half-maximal effect
Summary of the method: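 Red/green fluorescence ratio read-out: J-aggregates ex 540/em 590 nm, monomers ex 490/em 535 nm. HepG2, 1 hr compound treatment, then 30 min Mito-MPS dye at 37C. 11-pt qHTS concentration series.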

[17] = Secretion counterscreen for inhibitors of the SERCaMP assay screened against the NCATS CANVASS Library (AID 1347390);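 note: light from luciferase secreted into medium read as a measure of general secretion; series mostly up to about 77 µM; % is set by controls: 0 for no effect and ±100 for the full control effect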
Summary of the method: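 Counterscreen identifying compounds that disrupt secretion, using SH-SY5Y cells with a constitutively secreted Gaussia luciferase reporter. A 20 h compound exposure (top 77 uM) precedes luminescent detection with coelenterazine.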

[18] = qHTS for activators of dead-cell proteases activity screened against the NCATS CANVASS Library (AID 1347392);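 note: luminescence from protease leaking out of membrane-damaged cells cleaving impermeant substrate; 0% is about no effect; rising signal means more cytotoxicity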
Summary of the method: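 Cytotoxicity in HepG2 cells was assessed by released protease cleaving AAF-aminoluciferin, with luminescence as signal. Exposure lasted 5 h at 37C across an 11-point series.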

[19] = Redox Reaction Profiling qHTS: Assay Interference Panel against the NCATS CANVASS Library (AID 1347401); note: potency is the fitted concentration of half-maximal effect;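 for activation (redox signal): 100% = activation by 2 µM chloranil control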
Summary of the method: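 Quantitative HTS over an 11-point series was run in HEPES pH 7.3 with 50 mM NaCl, 200 uM DTT and 5 uM resazurin. Initial and 15-min resorufin fluorescence readings were taken.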

[20] = qHTS for inhibitors of ER calcium dysfunction: SERCaMP assay screened against the NCATS CANVASS Library (AID 1347393); note: nearly all actives have a fitted effect of over 40% in size; note: potency is the fitted concentration of half-maximal effect;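 for activity change, negative = inhibition: series mostly up to about 77 µM; % is set by controls: 0 for no effect and ±100 for the full control effect; lower secreted reporter signal means inhibitor of ER calcium depletion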
Summary of the method: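 qHTS in SH-SY5Y reporter cells: 16 h compound pretreatment, 4 h thapsigargin, then secreted Gaussia luciferase measured by luminescence.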

CC1=CC[C@@]2(C[C@@H]1O)[C@@H](C(=O)O)CC[C@H]2C(C)C
inactive: Potency [1] | Potency [2] | Potency [3] | Potency [4] | outcome [5] | Potency [6] | Potency [7] | Potency [8] | Potency [9] | Potency [10] | Potency [11] | outcome [12] | Potency [13] | outcome [14] | Potency [15] | Potency [16] | Potency [17] | Potency [18] | Potency [19]

O=C(O)CC1OC(=O)c2c(O)cccc21 (stereo not given)
inactive: Potency [1] | Potency [2] | Potency [3] | outcome [5] | Potency [6] | Potency [7] | Potency [9] | Potency [10] | Potency [11] | outcome [12] | Potency [13] | outcome [14] | Potency [15] | Potency [16] | Potency [17] | Potency [18] | Potency [20] | Potency [19]
active: Potency [8] 0.0132 µM

COc1ccc2cc(NC(=O)C3=NO[C@H]4[C@H](O)C=C[C@@H](Cl)[C@@]4(O)C3)c(=O)oc2c1OC
active: Potency [2] 9.35 µM | Potency [20] 15.3 µM
inactive: Potency [1] | Potency [3] | Potency [4] | outcome [5] | Potency [6] | Potency [7] | Potency [10] | Potency [11] | outcome [12] | Potency [13] | outcome [14] | Potency [15] | Potency [16] | Potency [18] | Potency [19]

CC1(C)CCC[C@]2(C)[C@@H]1CC[C@@]13C[C@@H](CC[C@H]12)C(C)(O)C3 (stereo not given in full)
inactive: Potency [1] | Potency [2] | Potency [3] | Potency [4] | outcome [5] | Potency [6] | Potency [7] | Potency [8] | Potency [9] | Potency [10] | Potency [11] | outcome [12] | Potency [13] | outcome [14] | Potency [15] | Potency [16] | Potency [17] | Potency [18] | Potency [20] | Potency [19]

CC(=O)NC[C@@H]1O[C@H](CC/C=C(C)/C(C)=C/C=O)[C@H](C)C[C@H]1O
active: Potency [20] 34.3 µM
inactive: Potency [1] | Potency [3] | Potency [4] | outcome [5] | Potency [6] | Potency [7] | Potency [9] | Potency [10] | Potency [11] | outcome [12] | Potency [13] | outcome [14] | Potency [15] | Potency [16] | Potency [18] | Potency [19]

C[C@H]1C[C@@H]([C@@H]2CC[C@]34O[C@H](CC[C@@]35C[C@H](C)C(=O)O5)CN24)OC1=O
inactive: Potency [1] | Potency [2] | Potency [3] | Potency [4] | outcome [5] | Potency [6] | Potency [7] | Potency [8] | Potency [9] | Potency [10] | Potency [11] | outcome [12] | Potency [13] | outcome [14] | Potency [15] | Potency [16] | Potency [18] | Potency [20] | Potency [19]

O=C(O)[C@@]12COC3(O)C1CCN1CC[C@H]3[C@@H]1c1c2[nH]c2ccccc12
inactive: Potency [1] | Potency [2] | Potency [3] | Potency [4] | outcome [5] | Potency [6] | Potency [7] | Potency [9] | Potency [10] | Potency [11] | outcome [12] | Potency [13] | outcome [14] | Potency [15] | Potency [16] | Potency [17] | Potency [18]
active: Potency [19] 21.5 µM

CC(C)=CCC/C(C)=C/Cc1c(O)c(CC=C(C)C)c(O)c2c(=O)c3cc(O)ccc3oc12
active: Potency [1] 21.1 µM | Potency [2] 14.8 µM | Potency [3] 14.9 µM | Potency [8] 20.9 µM | Potency [9] 13.2 µM | Potency [11] 13.3 µM | Potency [16] 1.86 µM
inactive: outcome [5] | Potency [6] | Potency [10] | outcome [12] | outcome [14] | Potency [17] | Potency [19]

CO[C@@H]1[C@H](O)[C@@H](C)O[C@@H](OC[C@H]2/C=C/C=C/C(=O)C(C)C[C@H](C)C(O[C@@H]3O[C@H](C)CC4(OC(=O)O[C@@H]4C)C3O)[C@@H](C)/C=C/C(=O)OC2C)[C@@H]1OC (stereo not given in full)
active: Potency [20] 15.3 µM
inactive: Potency [1] | Potency [2] | Potency [3] | outcome [5] | Potency [6] | Potency [7] | Potency [8] | Potency [10] | Potency [11] | outcome [12] | Potency [13] | outcome [14] | Potency [15] | Potency [16] | Potency [17] | Potency [18] | Potency [19]

COc1ccc([C@@H]2c3cc(OC)c(OC)cc3C(=O)[C@H](C)C2C)cc1OC (stereo not given in full)
inactive: activity change, negative = cytotoxicity [1] 3.5% [at 7.64 µM] | outcome [2] inactive [at 9.19 µM] | outcome [3] inactive [at 7.64 µM] | outcome [4] inactive [at 9.19 µM] | caspase activation [5] 1.81% [at 9.19 µM] | activity change, negative = inhibition [6] 0.301% [at 11.5 µM] | activity change, negative = toxicity [7] -6.69% [at 9.19 µM] | outcome [8] inactive [at 9.19 µM] | activity change, negative = inhibition [9] -23.2% [at 9.19 µM] | activity change, negative = inhibition [10] -2.16% [at 9.19 µM] | activation [11] -1.07% [at 7.64 µM] | viability signal change, negative = cytotoxic [12] 10.6% [at 9.19 µM] | activation [13] -1.51% [at 15.3 µM] | cytotoxicity (LDH release) [14] 0.689 [at 9.19 µM] | activation [15] 4.12% [at 9.19 µM] | activity change, negative = depolarization [16] -7.07% [at 9.19 µM] | activity change, negative = inhibition [17] -9% [at 15.3 µM] | activation (cytotoxicity) [18] -0.488% [at 9.19 µM] | activation (redox signal) [19] -5.6% [at 11.4 µM]
